This passage reports activity score results from PubChem BioAssay AID1814 (Broad Institute, 2009).

Each structure is given as a SMILES string. Among all 300,000 compounds or so, about 22,000 (7.3%) were called active. Not shown: some 2% with an inconclusive outcome. This is one part of a sample in which actives are shown more often than they occur. Cut-off read from the data, not from the text of the source: active = activity score below about -60%; inconclusive = mostly about -28% to -61%; inactive = positive scores.

A short description of the test: Activators working through SNCA 5'UTR binding (MLPCN) (AID 1814). The settings on record: alpha-synuclein 5'UTR reporter, activators screen; active compounds read low; tested at 7.5 µM.
With `Cc1c(Cl)cccc1NC(=O)Nc1ccc(C(=O)N2CCCC2)cc1`, the activity score is -77.6% (active).

Regarding `CCOC(=O)C1(Cc2ccccc2C(F)(F)F)CCN(C(=O)c2cc(C)n(C)n2)CC1`, the activity score was -117% (active).

As for `COc1ccc(NC(=O)CS(=O)(=O)c2ccccc2)cc1`, the activity score was -62.5% (active).

As for `Cc1ccsc1C(=O)N/N=C/c1ccc([N+](=O)[O-])cc1`, the activity score is -154% (active).

Consider `COc1ccc(NC(=O)c2cc(-c3ccc(C)cc3)on2)cc1`, for which the activity score was -154% (active).

`S=C(c1ccc(-c2ccccc2)o1)N1CCCCC1`: the activity score is -113% (active).

For `O=C(N/N=C/c1ccc([N+](=O)[O-])cc1)c1c[nH]c2ccccc12`, the activity score is -66.7% (active).

Take `C/C(=N\NC(=O)OC(C)(C)C)c1ccc[nH]1`: the activity score is -122% (active).

On to `Cc1cc(C)c2nc(NC(=O)C3CCCO3)sc2c1` (stereo not given), for which the activity score is -107% (active).

Turning to `COc1ccc(-c2nc(-c3ccccc3)no2)c(OC)c1`, the activity score was 68.9% (inactive).

For `Cc1ccc(-c2nn(-c3ccccc3)cc2/C=C2\SC(=S)N(CCCCCC(=O)O)C2=O)o1`, the activity score is -89.9% (active).

Consider `O=C(COc1ccc2oc3c(c2c1)CCCC3)Nc1ccccn1`, for which the activity score was -131% (active).

In the case of `O=C(/C(=C/c1cccc(Cl)c1)c1nc2ccccc2[nH]1)c1ccccc1`, the activity score was -338% (active).

For the compound `N/C(=N\OC(=O)c1ccc2c(c1)OCO2)c1ccc(Br)cc1`, the activity score was -162% (active).

For the compound `COc1ccc2nc(N3CCN(C(=O)c4ccc([N+](=O)[O-])o4)CC3)sc2c1`, the activity score was -160% (active).

Regarding `O=C(CSc1ccccc1)Nc1ccc(NC(=O)c2ccco2)cc1`, the activity score was -68.2% (active).

In the case of `O=C(NCCCn1ccnc1)c1cc(-c2ccccc2)on1`, the activity score is -632% (active).

As to `CC(C)CNC(=O)C(=O)Nc1ccc(N(C)C)cc1`, the activity score is -159% (active).

Consider `Cc1cccc(C(=O)NC(=S)N(C)C2CCCCC2)c1`, for which the activity score is -74.3% (active).

`O=C(CCc1ccccc1)Nc1cccc(-c2nnc(-c3ccco3)o2)c1`: the activity score is -74.1% (active).

For `O=C(c1ccco1)N1CCN(C(=O)c2cc(-c3ccccc3F)no2)CC1`, the activity score is -156% (active).

Take `CCOC(=O)c1c(NC(=O)c2ccc(Br)o2)sc2c1CCCC2`: the activity score is -64.9% (active).

Turning to `Cc1nonc1NC(=O)CSc1nc2ccccc2cc1C#N`, the activity score is -91.1% (active).

Regarding `C[C@@H]1C[C@@H]2O[C@H]2/C=C\C=C\C(=O)Cc2c(Cl)c(O)cc(O)c2C(=O)O1`, the activity score was -113% (active).

For the compound `c1c2c(cc3sc(N4CCCCC4)nc13)OCCO2`, the activity score was 107% (inactive).

As to `CCOc1ccc(C(=O)Nc2cccc(SC)c2)cc1`, the activity score was -168% (active).

`COc1ccc(/C=C/C(=O)Nc2c(C)nn(C)c2C)cc1COc1ccc(Br)cc1`: the activity score was 50.9% (inactive).

For `COc1cc2c(cc1/C=C1/NC(=O)N(c3ccccc3)C1=O)OCO2`, the activity score is -142% (active).

Consider `COc1ccc(-c2cn3ccsc3n2)cc1`, for which the activity score is -105% (active).

For the compound `Cc1cccc(CSc2ccc(-c3cccs3)nn2)c1`, the activity score was -110% (active).

Take `O=C(Nc1ccc(Cl)cc1)/C(=C1\CCCN1)[N+](=O)[O-]`: the activity score is -97.2% (active).

With `COc1ccc(C)c(Cn2c(-c3nonc3N)nc3ccccc32)c1`, the activity score was 76.2% (inactive).

Take `COc1ccc2nc(N3CCCC(O)C3)c(C#N)cc2c1` (stereo not given): the activity score is -114% (active).

In the case of `Cc1ccc(C(=O)NNC(=O)c2cccs2)cc1`, the activity score is -65.9% (active).

On to `Cc1nc2sc(C(=O)c3ccccc3)c(N)c2c2c1CCCC2`, for which the activity score was -156% (active).

Take `CC(=O)c1ccc(NC(=O)c2sc3nc4n(c(=O)c3c2C)CCCCC4)cc1`: the activity score is -89.5% (active).

In the case of `Cc1nc2ccccc2cc1OCc1ccc(F)cc1`, the activity score was -71.1% (active).

`CC(=O)c1cccc(NC(=O)C2COc3ccccc3O2)c1` (stereo not given): the activity score was -134% (active).

As to `Cc1ccsc1C(=O)OCC(=O)c1cc(C)n(CC2CCCO2)c1C` (stereo not given), the activity score was 79.6% (inactive).

`Nc1ccc(-c2nnc(-c3ccc(-c4ccccc4)cc3)o2)cc1`: the activity score was -217% (active).

In the case of `Cc1c(C(=O)NCC2CCCO2)sc2nc(-c3ccccc3)cn12` (stereo not given), the activity score was -102% (active).

Consider `Cn1c(CN2CCOCC2)nc2cc(NC(=O)c3ccc(Cl)cc3)ccc21`, for which the activity score is -163% (active).

As to `COc1ccc(C(=O)/C=C/c2ccc(-c3ccccc3)cc2)cc1CSCC(=O)O`, the activity score was -90% (active).

`Cc1nn(-c2ccccc2)c(Cl)c1/C=C/C(=O)c1ccc(O)cc1`: the activity score was -125% (active).

On to `C=C(C)CSc1nnc(-c2ccc(C)cc2)n1N`, for which the activity score was -99.6% (active).

Consider `Cc1cc(C(=O)COC(=O)CNC(=O)c2ccc(F)cc2)c(C)n1Cc1ccco1`, for which the activity score is -113% (active).

As for `CC(C)(C)C(=O)CSc1nc2ccccc2o1`, the activity score is -109% (active).

As for `COc1ccc(Nc2nnc(C)c3ccccc23)cc1`, the activity score is -67.1% (active).

For `COCCn1c(=NC(=O)c2ccccc2[N+](=O)[O-])sc2cc(S(C)(=O)=O)ccc21`, the activity score was -151% (active).

With `COc1ccc(C(=O)Nc2ccc(CN3CCOCC3)cc2)cc1`, the activity score is -86.6% (active).

As to `COc1ccc(C2=NOC(C(=O)NCc3ccco3)C2)cc1OC` (stereo not given), the activity score was 51.4% (inactive).

Regarding `Cc1ccn(-c2cccc(-n3ccc(C)n3)n2)n1`, the activity score was -93% (active).

`CNC(C)C#Cc1ccc2sc3cc(OC)c(OC)cc3c(=O)c2c1` (stereo not given): the activity score is -277% (active).

Take `Cc1cccc(NC(=O)COc2ccccc2C)n1`: the activity score was -109% (active).

Regarding `CC1=CC(=C(C#N)c2nc3ccccc3s2)C=C(C)N1c1ccc(F)cc1F`, the activity score is -123% (active).

On to `Cc1ccc(NC(=O)c2cc3ccccc3o2)cc1`, for which the activity score was -123% (active).

On to `O=C(CSCc1ccc(Cl)cc1)N1CCCCC1`, for which the activity score is -102% (active).

Consider `O=C(/C=C/c1ccco1)Nc1ccc(Oc2ccccc2)cc1`, for which the activity score was -217% (active).

Regarding `Cc1ccc(NC(=S)Nc2ncccc2C)c(C)c1`, the activity score is -199% (active).

Consider `O=[N+]([O-])c1ccccc1S(=O)(=O)Nc1cccc2cccnc12`, for which the activity score is 59.9% (inactive).

With `CC1(C)C=Cc2c(ccc3c2OC[C@@H](c2ccc(O)cc2O)C3)O1`, the activity score was -154% (active).

For the compound `CC(C)c1ccc(NC(=O)Cn2ncc3ccccc32)cc1`, the activity score was -178% (active).

`CSCc1ccc(C(=O)Nc2cc(C)cc(C)c2)cc1`: the activity score is -126% (active).

On to `CCC(=O)NC(=Nc1nc2ccccc2s1)NC(=O)CC`, for which the activity score was -101% (active).

Consider `COc1cc(/C=N/n2c(C)n[nH]c2=S)ccc1OCc1ccccc1`, for which the activity score is -106% (active).

For `Oc1ccc(Br)cc1/C=N/Nc1ccccn1`, the activity score is 66.4% (inactive).

`N#Cc1c(NC(=O)C2CCCO2)sc2c1CCCCC2` (stereo not given): the activity score was -161% (active).

On to `NC(=O)Cc1ccc2sc(-c3ccccc3)nc2c1`, for which the activity score is -98.2% (active).

For the compound `Cc1ccnc(NC(=O)c2ccc(NC(=O)c3ccco3)cc2)c1`, the activity score is -164% (active).

With `COc1ccc(Nc2ncnc3sc(C)cc23)cc1`, the activity score was -159% (active).

Turning to `CCOc1ccc(NC(=O)c2ccc(NC(=O)COC(=O)c3ccc(NC(=O)CC#N)cc3)cc2)cc1`, the activity score was -88.1% (active).

With `COc1ccc(C2Nc3ccccc3C(=O)N2c2ccc(Cl)cc2)cc1Cn1cc([N+](=O)[O-])cn1` (stereo not given), the activity score was -111% (active).

`COc1c(O)cc2oc(-c3ccc(O)c(O)c3)cc(=O)c2c1O`: the activity score was -140% (active).

For the compound `Cn1c(COc2ccc(Cl)cc2)nc2ccccc2c1=O`, the activity score was -91.8% (active).

As to `O=C(OCC(=O)c1cccs1)C1=COCCO1`, the activity score was -103% (active).

Take `Clc1ccccc1SCc1nc2ccccc2[nH]1`: the activity score is -90.6% (active).

`COc1cccc(C(=O)Nc2nc3ccc(S(C)(=O)=O)cc3s2)c1`: the activity score was -102% (active).

Take `Nc1nnc(SCC(=O)Nc2ccc3nc(SCC(=O)Nc4ccccc4)sc3c2)s1`: the activity score is -107% (active).

On to `COc1cc(/C=C2/C(=O)ON=C2C)ccc1OCc1cccc(F)c1`, for which the activity score is -149% (active).

On to `Cc1ccc(Cc2nc(-c3cccc(C)c3)no2)cc1`, for which the activity score is -173% (active).

Turning to `O=C(Nc1ccon1)c1sc2ccccc2c1Cl`, the activity score is -179% (active).

As for `O=S(=O)(c1ccc(F)cc1)n1ccc(-c2cnc(-c3ccccc3)s2)n1`, the activity score was -138% (active).

Consider `CC[C@]1(O)CC2CN(CCc3c([nH]c4ccccc34)[C@@](C(=O)OC)(c3cc4c(cc3OC)N(C=O)[C@H]3[C@@](O)(C(=O)OC)[C@H](OC(C)=O)[C@]5(CC)C=CCN6CC[C@]43[C@@H]65)C2)C1` (stereo not given in full), for which the activity score was 102% (inactive).

Regarding `Cc1cc(/C=N/NC(=O)c2cccnc2)c(C)n1CC(C)C`, the activity score is -116% (active).

`O=C1N/C(=C/c2cccn2-c2ccccc2)C(=O)N1c1cccc(Cl)c1`: the activity score was -65.3% (active).

As to `Cc1c(C(N)=O)sc2ncn(CCOc3ccccc3)c(=O)c12`, the activity score is -66.2% (active).

As for `COc1cc(OC)cc(C(=O)Nc2ccc(-c3nc4ccccc4o3)c(O)c2)c1`, the activity score was -61.8% (active).

Turning to `Cc1csc(NC(=O)Nc2ccccc2[N+](=O)[O-])n1`, the activity score is -255% (active).

Turning to `Cc1ccc2nc(-c3ccc(SCC(=O)Nc4cc(C)on4)nc3)[nH]c2c1`, the activity score was -160% (active).

Take `Nc1c(C(=O)NCc2ccccc2)sc2nc3c(cc12)C(=O)CCC3`: the activity score was -63.1% (active).

For `CCOc1ccc(C(=O)Nc2cc(OC)ccc2OC)cc1`, the activity score was -88.9% (active).

For `CCOC(=O)c1cc2n(c1C)-c1ccccc1C2=O`, the activity score is -108% (active).

Consider `CCc1ccc2c(c1)C1(NN=C(c3ccccc3)S1)C(=O)N2` (stereo not given), for which the activity score is 71.7% (inactive).

As to `Fc1ccccc1OCCSc1nc2ccccc2o1`, the activity score is -139% (active).

As for `CC(C)CCC(C)NC(=O)c1ccc2nccnc2c1` (stereo not given), the activity score is -75.9% (active).

As to `COc1ccc(C2CC(c3cccs3)=Nc3ccccc3S2)cc1OC` (stereo not given), the activity score is -90.7% (active).

For the compound `COc1cc(OC)cc(-c2nc(=S)n3ccsc3n2)c1`, the activity score is -77.6% (active).

Take `COc1ccc(C2=NOC(COC(=O)c3ccc4ccccc4n3)C2)cc1` (stereo not given): the activity score is -68.4% (active).

For the compound `COC(=O)c1c(NC(=O)c2cccs2)sc2c1CCCC2`, the activity score was -128% (active).

With `CCOC(=O)N/N=C/c1cn(Cc2ccccc2Cl)c2ccccc12`, the activity score was 42.5% (inactive).

In the case of `COc1ccc(-c2cn3ccc(C)cc3n2)cc1`, the activity score was 92.2% (inactive).

`COc1ccc(OC)c(C2C3=C(N=c4s/c(=C\c5cccc(O)c5)c(=O)n42)c2ccccc2CC3)c1` (stereo not given): the activity score was 58.4% (inactive).

Take `COc1cccc(/C=N/Nc2ccc(Cl)nn2)c1`: the activity score is -168% (active).

With `Cc1ccc(OCCCC(=O)N2CCOCC2)c(C)c1`, the activity score is -75.1% (active).

Turning to `Cc1nc(NC(=O)c2ccc3c(c2)OCCO3)ccc1Br`, the activity score was -116% (active).
